Source: the supplement of paper PMC12494721
Counter-ions that a name gives are not always drawn.

test system: Ruminococcus gnavus DSM 108212; experiment: growth (OD595) fold change vs plate DMSO controls (fold change (ratio)); higher = more growth; settings: incubation time: 27 h, anaerobic, 37 °C
Outline: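 Growth is calculated as fold change against the median of the DMSO control wells on each plate. Readings at 595 nm from anaerobic mGAM cultures (96-well, 27 h, 37 °C) were blank-subtracted, background-corrected with 20 µM compound solutions in water, and converted to OD by a calibration factor of 5. Fold changes above 1.5 were recorded as NA, and results are means of 2 biological replicates.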

Structure (SMILES)	growth
Oc1c(Cl)cc(Cl)cc1Sc1cc(Cl)cc(Cl)c1O [Bithionol] (20 µM)	0.0806
CO[C@@]1(NC(=O)C2SC(=C(C(N)=O)C(=O)O)S2)C(=O)N2C(C(=O)O)=C(CSc3nnnn3C)CS[C@@H]21 (stereo not given in full) [Cefotetan] (20 µM)	1.17
N#CC(c1ccc(Cl)cc1)c1c(Cl)cc(-n2ncc(=O)[nH]c2=O)cc1Cl (stereo not given) [Diclazuril] (20 µM)	0.961
CN(C)CCCN1c2ccccc2Sc2ccc(C(F)(F)F)cc21 [Triflupromazine hydrochloride] (20 µM)	1.21
CCC(=O)OCC(=O)[C@@]1(OC(=O)CC)[C@@H](C)C[C@H]2[C@@H]3CCC4=CC(=O)C=C[C@]4(C)[C@@]3(Cl)[C@@H](O)C[C@@]21C [Beclomethasone dipropionate] (20 µM)	1.22
O=C1CN(/N=C/c2ccc(-c3ccc([N+](=O)[O-])cc3)o2)C(=O)N1 [Dantrolene sodium salt] (20 µM)	0.79
CC(C)(C(=O)O)c1ccc(C(O)CCCN2CCC(C(O)(c3ccccc3)c3ccccc3)CC2)cc1 (stereo not given) [Fexofenadine hydrochloride] (20 µM)	1.19
C[C@H]1[C@@H](O)O[C@@H]2O[C@@]3(C)CC[C@H]4[C@H](C)CC[C@@H]1[C@@]24OO3 [Artenimol] (20 µM)	1.04
CC(C)(C)NC[C@H](O)COc1ccccc1C1CCCC1 [Penbutolol sulfate] (20 µM)	0.952
Cc1ccc(-c2ncc(Cl)cc2-c2ccc(S(C)(=O)=O)cc2)cn1 [Etoricoxib] (20 µM)	0.73
